# Most compounds without a hit are left out; they make up all but 3.4% or so of the library.
# TEAD-YAP block: TEAD-YAP interaction inhibition, primary screen, TEAD-YAP interaction inhibitor project, luminescence, HEK-TIYL cells. TEAD-Gal4/YAP UAS-luciferase luminescence. inhibition, % at 9.12 µM. hit rate 1.4% among 640,000; in the data active = inhibition above about 32%;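 also: 0% = median of test compound wells and 100% = reference inhibitor wells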
# FBW7 activator: FBW7 E3 ligase activators, primary screen, biochemical, AlphaScreen, human; AlphaScreen FBW7–phospho-cyclin E peptide binding, activator screen; normalized activity (activation), % at 26.1 µM; hit rate 0.13% among 650,000; AID 1259310, 2017; in the data active = normalized activity above about 1.9%;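 also: purified mutant Fbw7 with reduced substrate affinity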
# MITF inh: MITF inhibitors, primary screen, biochemical, AlphaScreen, human. AID 1259374, 2018. AlphaScreen MITF homodimerization, bead proximity signal. inhibition, % at 2.6 µM. hit rate 0.91% among 650,000. Microphthalmia-associated transcription factor (Homo sapiens), O75030; in the data active = inhibition above about 50%;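 also: 0% = vehicle wells with protein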
# GPR151 ag: activators of human GPR151, primary screen, cell-based, PathHunter beta-arrestin, luminescence | G-protein coupled receptor 151 (Homo sapiens), Q8TDV0 | PathHunter beta-arrestin GPR151 cells | activation, % at 11.2 µM | hit rate 1% among 650,000; in the data active = activation above about 4.9%;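 also: 0% = median of compound wells and 100% = cells with positive control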
# Target sequence (Q8TDV0 whole entry, looked up): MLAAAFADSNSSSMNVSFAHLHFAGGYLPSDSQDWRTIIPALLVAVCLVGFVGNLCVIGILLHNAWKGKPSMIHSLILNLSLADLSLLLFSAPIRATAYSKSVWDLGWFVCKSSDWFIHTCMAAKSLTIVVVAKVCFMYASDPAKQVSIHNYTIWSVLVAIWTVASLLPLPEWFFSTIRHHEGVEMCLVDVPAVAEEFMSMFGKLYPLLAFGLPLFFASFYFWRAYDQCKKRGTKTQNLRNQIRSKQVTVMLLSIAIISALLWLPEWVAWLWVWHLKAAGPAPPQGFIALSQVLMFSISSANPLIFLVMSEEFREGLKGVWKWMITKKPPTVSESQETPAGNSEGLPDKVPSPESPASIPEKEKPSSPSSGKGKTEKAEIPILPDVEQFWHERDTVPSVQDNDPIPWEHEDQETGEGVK
# Starred values were filed as active, the others as inactive; ! = repeats disagree.
SMILES,TEAD-YAP block,FBW7 activator,MITF inh,GPR151 ag
CCN(CC)c1ccc2c(c1)OC(N)=C(C#N)C2c1cccnc1 (stereo not drawn),54*,0,-5,0
COc1ccc(/C=N/NC(=O)c2cc(O)cc(O)c2)cc1,28,0,7,-1
COc1ccc2cc(C(=O)CBr)ccc2c1,2,0,16,5
CCOc1ccc(Br)cc1C1C2=C(CCCC2=O)N(CC(=O)O)C2=C1C(=O)CCC2,4,1.9*,-12,0
CCOc1ccc(C(C)=O)cc1CSc1nnc(Nc2ccccc2)s1,35*,0,-3,-1
COc1ccc(-c2csc(NC(=O)c3cc(C)nn3C)n2)cc1,63*,0,0,0
Cc1nc(CCNC(=O)CC2C(=O)NCCN2Cc2ccccc2F)sc1C (stereo not drawn),-1,0,-4,-2
Cc1ccccc1OCC(=O)Nc1nc(-c2ccccc2)cs1,-12,0,-1,0
Oc1ccc(/C=N/Nc2nnc3c(n2)[nH]c2ccccc23)c(O)c1,56*,-1,19,0
Cc1n[nH]c(=O)nc1N/N=C/c1cc(Br)ccc1O,76*,0,116*,-3
O[C@@H]1[C@@H](O)C=C2CCN3Cc4cc5c(cc4[C@H]1C23)OCO5 (stereo partly drawn),82*,0,23,1
COC(=O)C1=C(C)N(c2ccc(Cl)c(Cl)c2)C(=O)C1,36*,0,-14,1
CC(=O)Nc1cccc(Oc2ccc3c(c2)C(=O)N(c2ccc(OC(C)=O)cc2)C3=O)c1,24,0,-7,0
Cc1cc(=O)[nH]c2nnc(SCc3cccc(Cl)c3)n12,0,0,-5,1
O=C(Cn1nnc(-c2ccccc2NC(=O)c2ccc(F)cc2)n1)NCc1cccs1,2,2.5*,9,0
N/C(=N\OC(=O)c1sc2ccccc2c1Cl)c1ncon1,40*,1,17,0
CC(=O)NCC1CCC2(CCN(Cc3ccc4c(c3)CCCN4C)CC2)O1 (stereo not drawn),55*,0,7,1
N#C/C(=N/Nc1cccc(C(F)(F)F)c1)C(N)=S,47*,0,-2,0
O=C(Nc1ccccn1)C1CC(=O)N(c2ccc(Br)cc2)C1 (stereo not drawn),11,1,12,0
Cn1cc(/C=C2/NC(=O)N(c3cccc(Cl)c3)C2=O)c2ccccc21,50*,0,10,2
O=C(Cc1ccc(F)cc1)Nc1c2c(nn1-c1cccc(Cl)c1)CSC2,4,0,2,0
COc1cccc(/C(C)=N/NC(=O)c2cc(-c3cccnc3)nc3ccccc23)c1,10,0,7,-1
CCOC(=O)C1CCN(C2c3ccccc3-c3ccccc32)CC1,6,0,7,0
O=C1c2ccccc2C(=O)c2cc(S(=O)(=O)O)c(O)cc21,0,-1,64*,-1
CC(=O)c1cccc(NC(=O)c2ccc(C)cc2)c1,-35,0,2,-1
SMILES,TEAD-YAP block,FBW7 activator,MITF inh,GPR151 ag
CCN1CCN(CC(=O)Nc2ccc(Cl)cc2)C(=O)C1=O,7,1.9*,19,-2
OCCCNc1cc(-c2ccccc2)nc(-c2ccccn2)n1,78*,-1,22,1
Cc1ccc(S(=O)(=O)NCC(c2ccc(N(C)C)cc2)N2CCN(C)CC2)cc1 (stereo not drawn),9,0,-12,-1
COc1ccc(-c2nc(Nc3ccc(NC(C)=O)cc3)c3ncn(C(C)C)c3n2)cn1,35*,0,3,4
Cc1nc(C)c(C(=O)NC(C)c2cnn(-c3ccccn3)c2C)s1 (stereo not drawn),45*,0,-2,3
CN1CCN(c2ccc(-c3nc(NCCCN4CCCC4=O)c4ncn(-c5ccsc5)c4n3)cc2)CC1,35*,0,-7,0
CCCCCOC(=O)C1=C(C)NC2=C(C(=O)CC(C)(C)C2)C1c1cccc(OC)c1OC (stereo not drawn),8,0,3,-1
Cc1cc(=O)[nH]c2nnc(SCC(=O)NCc3ccc4c(c3)OCO4)n12,8,1,13,-2
COc1ccc2oc(=O)c(-c3ccc(OC)c(OC)c3)c(C)c2c1,-1,1,2,-2
COc1cccc(C(=O)N2CCN(Cc3cc(OC)c(OC)c(OC)c3)CC2)c1,-6,0,49,1
Nc1cccc(-c2nc(N)c3ncn(-c4ccsc4)c3n2)c1,54*,0,3,0
Brc1cc2c(cc1Br)OCCOCCOCCOCCO2,-6,0,9,0
O=C(CCl)N(c1ccccc1)c1ccccc1,66*,0,24,-2
CC(C)n1cnc2c(NCc3nc4ccccc4[nH]3)nc(Nc3ccncn3)nc21,86*,0,-8,3
COc1cc(OC)cc(C(=O)Nc2ccc(NC(=O)c3cc(OC)cc(OC)c3)cc2)c1,43*,0,1,1
COC(=O)c1ccccc1C(=O)N1CCN(c2nc3ccc(SC)cc3s2)CC1,47*,0,5,-1
Cc1cc(Cl)ccc1OCC(=O)NC1CCCCC1,-32,0,9,0
Cc1cc(SCC(=O)NN2C(=O)NC3(CCCCC3)C2=O)nc2ccccc12,-3,0,0,0
Cc1nnc(N(CC2CCCO2)C(=O)c2ccno2)s1 (stereo not drawn),10,0,8,2
COc1cc(OC)c(-c2c3cc(O)c(=O)cc-3oc3cc(O)c(O)cc23)cc1OC,8,0,110*,-1
COc1ccc(CCNc2cc(C)nc(Nc3cccnc3)n2)cc1,2,0,6,1
Cc1ccccc1OCC(=O)Nc1ncc(Cc2ccc(Br)cc2)s1,55*,0,-4,2
Cc1ccc(CNC(=O)CCNS(=O)(=O)c2ccc3[nH]c(=O)ccc3c2)cc1,-3,0,2,0
COC(CNC(=O)c1cc(Nc2cc(C)cc(C)c2)nc2ccccc12)OC,-12,0,-2,0
O=C(NCCc1ccco1)C(=O)NCC1CCCN1S(=O)(=O)c1ccccc1 (stereo not drawn),32*,0,14,1
SMILES,TEAD-YAP block,FBW7 activator,MITF inh,GPR151 ag
Cc1cccc(C)c1OCC(=O)N/N=C/c1ccccc1O,51*,0,13,1
CCCCOc1ccc(C(=O)Nc2cc(C)ccn2)cc1,52*,0,8,-7
CC[n+]1c(/C=C2\Sc3oc4ccccc4c3N2C)ccc2cc(C)ccc21,44*,0,14,0
CN1CCN(Cc2cc(COCc3ccccc3)c3cccnc3c2O)CC1,74*,-1,101*,-1
Cc1ccc(Cl)cc1S(=O)(=O)N1CCOCC1,-6,0,7,0
Cc1cc(C(=O)N/N=C\c2cc(C(C)(C)C)ccc2O)n[nH]1,-2,0,5,-1
Cc1cccc(NC(=O)CN(C2=NC3CS(=O)(=O)CC3S2)c2ccccc2)c1 (stereo not drawn),5,0,17,-2
Cc1n(CC(=O)c2ccc(Cl)c(Cl)c2)c2ccccc2[n+]1C,17,0,17,0
O=C(O)C1Nc2c(Cl)cc(Cl)cc2C2C=CCC12 (stereo not drawn),8,0,59*,1

# Compound activity as filed in PubChem BioAssay.
